Screens from PubChem BioAssay.
In the library only some 9% were active in any assay of this set; here they are far more common.
BAZ2B block – BAZ2B (human) inhibition; Q9UIF8; AlphaScreen BAZ2B-H3K14Ac peptide displacement; Potency, µM (top dose mostly 114 µM), for inactives: at the highest dose activity change, negative = inhibition, hits mostly inhibitors; 4.4% of 360,000 active; further: on the % scale 0 is the no-effect control and ±100 the full control effect; nearly all actives have a fitted effect of over 60% in size
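AlphaScreen displacement: compounds (up to 110uM) incubated 30 min at room temperature with a preformed 50 nM BAZ2B/50 nM biotinylated H3K14Ac peptide complex in PBS pH 7.4 with Tween-20. Donor and acceptor beads at 10 ug/mL final added, 20 min light-protected before reading.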
JMJD2A Tudor inh – inhibitors of human JMJD2A Tudor domain; O75164; AlphaScreen JMJD2A-Tudor / H3K4me3 peptide binding; Potency, µM (top dose mostly 114 µM), for inactives: top-dose activity change, negative = inhibition, usual class: inhibitors; 4.4% of 390,000 active; further: on the % scale 0 is the no-effect control and ±100 the full control effect; nearly all actives have a fitted effect of over 50% in size
HP1b chromo inh – inhibitors of HP1-beta chromodomain binding to methylated histone tails. AID 540317. Potency, µM (top dose mostly 114 µM), without a hit: at the top dose activity change, negative = inhibition, most hits filed as inhibitors. AlphaScreen HP1-beta / biotin-H3K9me3 peptide binding. 0.56% of 390,000 active; further: nearly all actives have a fitted effect of over 70% in size
Target sequence (P83916 whole entry, looked up): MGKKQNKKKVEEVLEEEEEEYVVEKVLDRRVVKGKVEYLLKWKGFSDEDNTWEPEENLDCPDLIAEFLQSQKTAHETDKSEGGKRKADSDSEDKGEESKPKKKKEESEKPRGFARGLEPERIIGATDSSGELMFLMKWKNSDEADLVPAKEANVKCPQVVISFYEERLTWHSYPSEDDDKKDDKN
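AlphaScreen: HP1-beta (50 nM) preformed 30 min with biotin-H3(1-18)K9me3 peptide (50 nM) in PBS pH 7.4, 0.01% Tween-20. Compound added for 30 min at RT, then streptavidin donor/nickel chelate acceptor beads (10 ug/mL) for 30 min.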
PLK1 PBD inh – inhibitors of human PLK1 polo-box domain binding | 2.8% of 360,000 active | Potency, µM, without a hit: max response, negative = inhibition, actives largely listed as inhibitors | Plk1 PBD binding of FITC phosphopeptide, fluorescence polarization; further: series mostly up to about 57 µM; on the % scale 0 is the no-effect control and ±100 the full control effect; nearly all actives have a fitted effect of over 65% in size
G9a inh – G9a (human) methyltransferase inhibition; Potency, µM (series often up to 102 µM), without a hit: at the highest dose activity, negative = inhibition, most hits filed as inhibitors; 8.8% of 350,000 active; Q96KQ7; G9a H3K9 monomethylation, AlphaScreen, 2 h; further: on the % scale 0 is the no-effect control and ±100 the full control effect; nearly all actives have a fitted effect of over 75% in size
Target sequence (Q96KQ7 913-1193 limits assumed): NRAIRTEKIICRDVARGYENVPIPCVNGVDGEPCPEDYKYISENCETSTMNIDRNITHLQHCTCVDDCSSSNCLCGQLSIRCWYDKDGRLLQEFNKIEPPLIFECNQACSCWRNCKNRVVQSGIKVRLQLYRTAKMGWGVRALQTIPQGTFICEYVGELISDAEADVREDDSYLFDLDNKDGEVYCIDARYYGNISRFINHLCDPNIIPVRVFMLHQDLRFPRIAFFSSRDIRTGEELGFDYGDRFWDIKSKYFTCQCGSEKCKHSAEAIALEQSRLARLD
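Enzyme 20 nM + cpd, 15 min RT; add b-H3K9 pep 500 nM / SAM 20 uM; 2 h RT; anti-H3K9me1 Ab 0.5 ug/mL + SA donor / anti-rabbit acceptor beads 20 ug/mL each, 10 min; AlphaScreen read.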
ALOX12 inh – ALOX12 (human) lipoxygenase inhibition; P18054; purified 12hLO, xylenol orange hydroperoxide absorbance; Potency, µM (titrated, usually from 108 µM), for inactives: at the highest dose activity change, negative = inhibition, most hits filed as inhibitors; 1.1% of 580,000 active; AID 1671190; further: on the % scale 0 is the no-effect control and ±100 the full control effect
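Hydroperoxide product was detected by ferrous iron/xylenol orange as the 573 to 405 nm absorbance ratio. Arachidonic acid at 40 uM (final) was turned over for 30 min at room temperature by 150 nM human 12hLO, pH 7.0 Hepes buffer, after 15 min compound preincubation.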
Starred values were filed as active, the others as inactive; ? = inconclusive; / = not tested or not shown; [ ] = dose if it differs, or a comment. The call rests on the fitted dose curve; in most records, active means well fitted curve in the direction sought with a large enough effect; inconclusive means small, poorly fitted or top-dose-only effect, or another doubt; inactive means no such curve, though single readings can be large; an effect the other way counts as inactive or inconclusive. Potency means the concentration at half of the fitted maximal effect.

SMILES | BAZ2B block | JMJD2A Tudor inh | HP1b chromo inh | PLK1 PBD inh | G9a inh | ALOX12 inh
CNS(=O)(=O)c1ccc2c(c1)NC(=O)C1CCCN21 (configuration not stated) | -6% | -21% | 27% | -22% | ? | -25%
CC1(C)NC(=O)N(CC(=O)OCC(=O)NC(=O)c2ccccc2)C1=O | 10% | -8% | 18% | -2% | 40µM* | -12%
C=CCc1cc(Cl)ccc1OCCOCCN(C)C | 50µM* | 3.5µM* | ? | 1% | 7.9µM* | ?
COc1cccc(/C=N/NC(=O)CCn2c3ccccc3c3ccccc32)c1 | -25% | 8% | 27% | -1% | 18µM* | 2%
Cc1ccc(C(=O)/C=C/c2ccc(-c3cccc(Cl)c3Cl)o2)cc1 | / | / | / | / | / | 14µM*
Cc1ccc(CN2C(=O)c3ccccc3Sc3ccc(C(=O)N4CCOCC4)cc32)cc1 | -12% | -29% | -4% | / | 2%[59 µM] | 0%
CSCC(=O)N1CCCC(CO)(CCCc2ccccc2)C1 (configuration not stated) | 4% | -12% | 1% | -8% | 6% | ?
COc1ccc(NC(=O)C(CC(=O)O)C(C)c2ccccc2)cc1 (configuration not stated) | 7% | 14µM* | -17% | 9.5µM* | -38% | -26%
Cc1ccc(C(=O)OCC(=O)Nc2cccc(Br)c2)s1 | / | / | / | -7% | / | 4%
O=C(CC1C(=O)CCCC1=O)c1ccccc1 | -34% | -9% | 38% | -27% | 45µM* | -24%
CCOCCn1c(N2CCC(Cc3ccccc3)CC2)nc2c1c(=O)[nH]c(=O)n2C | / | / | / | / | / | 17%
Cc1ccccc1Cn1c(=O)n(CC2CCC(C(=O)NCCc3ccccc3)CC2)c(=O)c2ccccc21 (configuration not stated) | 0% | -4% | 22% | -7% | 1% | -2%
Cc1ccc(F)cc1N=Cc1ccc2ncccc2c1 | / | / | / | / | / | -25%
COc1ccc2nc3oc(C(=O)NCc4cccs4)cc3cc2c1 | -2% | -23% | 37% | -4% | -16% | -21%
CCc1cc(C(c2cccc(OC)c2)N2CCOCC2)c(NC(=O)c2ccccc2)s1 (configuration not stated) | -31% | -23% | 29% | -13% | 5% | 0%
Cc1ccc(C)c(NC(=O)CN(C)C(=O)CC2OC(=O)c3ccccc32)c1 (configuration not stated) | / | -13% | 22% | -24% | / | -2%
O=S(=O)(N/N=C\c1cccnc1)c1ccccc1 | -1% | -18% | 30% | 0% | 10µM* | -15%
COc1ccc(NC(=O)CSc2nnc(-c3cccnc3)o2)c(OC)c1 | 2% | -10% | -21% | 21µM* | 21%[0.501 µM] | -1%
CCC(CC)c1nnc(NC(=O)Cc2ccccc2[N+](=O)[O-])s1 | -28% | -13% | -9% | ? | 40µM* | 1%
CC(C)(C)NC(NC(=O)c1ccc([N+](=O)[O-])cc1)C(Cl)(Cl)Cl (configuration not stated) | / | / | / | / | / | 5%
COc1cccc(C2c3c(oc4ccc(F)cc4c3=O)C(=O)N2CCN2CCOCC2)c1OC (configuration not stated) | 4% | -25% | 4% | -15% | -18%[59 µM] | -9%
CN1CC(=O)N(CC(=O)Nc2ccc(N(C)C)cc2)c2ccccc2C1=O | 50µM* | -27% | 18% | -1% | 14µM* | -6%
COc1ccc2nc(C)cc(Nc3ccc(N4CCOCC4)cc3)c2c1 | ? | ? | -14% | -5% | ? | ?
CC1(C)OC(=O)N(CC(=O)Nc2cccc(C(F)(F)F)c2)C1(C)O (configuration not stated) | 5% | -3% | 26% | -4% | -27% | 14%
COc1c(C)cc(NC(=O)c2ccc3c(c2)NC(=O)CO3)cc1C | -14% | -18% | 16% | -15% | -2% | -4%
SMILES | BAZ2B block | JMJD2A Tudor inh | HP1b chromo inh | PLK1 PBD inh | G9a inh | ALOX12 inh
O=C(CSc1nnnn1C1CCCCC1)Nc1cccc(NC(=O)c2ccco2)c1 | 1% | ? | -21% | 3µM* | 24%[59 µM] | 52%
COC[C@@H]1CN(C(=O)c2cccc(OC(F)(F)F)c2)C[C@H]1C(N)=O | / | / | / | / | / | 36%
CCCCC[C@]12Cc3cc(OC)c(OC)cc3C(O1)c1c(cc(C)n(-c3ccccc3)c1=O)O2 | 11µM* | / | / | / | 8%[2.33 µM] | /
COc1ccccc1/C=C1/SC(=S)N(C(C)C(=O)NC2C=CS(=O)(=O)C2)C1=O (configuration not stated) | -28% | 6% | 37% | -19% | 45µM* | ?
CCOC(=O)CSc1ccc2nnc(-c3cccs3)n2n1 | 5% | -35% | 39% | -28% | 10µM* | ?
CC1=NOC(=O)/C1=C/c1ccc2c(c1)OCO2 | ? | -1% | 33% | ? | 56µM* | ?
COc1cccc(NC(=O)C2CC(=O)OC23CCOC(C)(C)C3)c1 (configuration not stated) | -6% | -2% | 23% | 6% | -4%[59 µM] | 1%
O=C(NCCN1CCc2ccccc2C1)C1CC(=O)N(C2CCCC2)C1 (configuration not stated) | ? | 89µM* | 14% | -3% | -36%[0.0925 µM] | 17%
O=C(NCc1ccccc1)c1cccc(COc2ccc3c(c2)CCC3)c1 | 11% | 4% | 60% | -2% | 2% | 5%
CN(C)c1ccc(NS(=O)(=O)c2ccc(Cl)cc2)cc1 | 45µM* | 56µM* | ? | 4% | 3.5µM* | ?
C=CCOc1nc2c(c(=O)n(C)c(=O)n2C)n1Cc1c(Cl)cccc1Cl | 8% | -26% | 2% | -6% | -7%[59 µM] | 14%
Cc1cccc[n+]1C1C(c2ccccc2)C(C#N)=C(C(=C=[N-])C#N)NC1(O)C1CC1 (configuration not stated) | -35% | ? | -19% | ? | 40µM* | /
COc1cccc(CNc2ccc3[nH]c(=O)[nH]c3c2)c1OCc1ccccc1 | 45µM* | 40µM* | ? | 1% | / | /
Cc1ccc(S(=O)(=O)N2CCN(C(=O)CCCN3C(=O)NC4(CCCC4)C3=O)CC2)cc1C | 11% | -1% | 23% | -13% | -11%[2.33 µM] | 234%
C=CCn1c(CC#N)nnc1N1CCOCC1 | 50µM* | ? | 21% | 1% | ? | 2%
NCc1nc(-c2ccc(Cl)cc2)no1 | -24% | -5% | 47% | -7% | 34%[12.7 µM] | -16%
CN(Cc1ccccc1)C(=O)c1ccco1 | -17% | -12% | 39% | -4% | -23% | 7%
C#CCOCCOCCOCCNc1nc(N2CCN(C(=O)Cn3cc(CCCN=C(N)N)nn3)CC2)nc(N2CCN(C(=O)[C@H](CCCCN)n3cc(CCC(=O)O)nn3)CC2)n1 | -9% | -4% | 23% | -1% | -8%[2.33 µM] | ?
CCOc1cnc(-c2ccc(Cl)cc2)o1 | -20% | 9% | 13% | -1% | ? | 0%
CCOc1ccc(C(=O)CCN2CCCCCC2)cc1 | 0% | -9% | 28% | 11µM* | 5µM* | 130%
